Bioassay records (PubChem BioAssay)
Compounds with a hit are over-represented: about 2.1% of the library has one in this group of screens.
ClpP mod = qHTS Assay for Activators of ClpP; ATP-dependent Clp protease proteolytic subunit (Bacillus subtilis (strain 168)), P80244; purified B. subtilis ClpP, FRET peptide cleavage, 20 min; Potency, µM (series often up to 57.5 µM), inactives show at the highest dose activity change, negative = active; 340,000 tested, 1.9% active; AID 651965, 2013; active = well fitted falling curve with a large enough effect; inconclusive = small, poorly fitted or top-dose-only effect; inactive = no such curve, though single readings can be large or run the other way; also: potency is read from the fitted curve at half-maximal effect; the source files actives as falling curves though it sought activators and does not explain the sign; nearly all actives have a fitted effect of over 65% in size
Target sequence (P80244 whole entry, looked up): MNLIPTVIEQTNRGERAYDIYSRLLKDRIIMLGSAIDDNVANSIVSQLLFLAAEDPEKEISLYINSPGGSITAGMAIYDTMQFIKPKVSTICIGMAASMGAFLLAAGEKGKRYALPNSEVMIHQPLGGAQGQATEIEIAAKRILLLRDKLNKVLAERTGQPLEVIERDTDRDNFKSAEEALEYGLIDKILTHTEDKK
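FRET quenching reversal measured ClpP activation: 10 microg/mL B. subtilis ClpP at pH 8 with the FRET-FV decapeptide, read at 430 nm after 320 nm excitation. The 20-min minus 0-min signal was scaled between DMSO/no-enzyme wells and ADEP (5.8 microM final).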
Giardia killer = Giardia lamblia killing | activity change, % at 7.66 µM, hits read low | AID 540267 | 340,000 tested, 0.15% active | Giardia lamblia trophozoite viability; in the data active = activity change below about -80%; inconclusive = between about -30% and that limit;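 also: parasites exposed to compound for two days anaerobically before the ATP read; % is scaled to controls: 0 for no effect and ±100 for the full control effect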
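Giardia lamblia trophozoites (100 cells/well) were incubated with compounds for 48 h at 37 deg C under anaerobic conditions. Viability was read as ATP content by one-step luminescence after 15-30 min at room temperature.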
B2AR arrestin = agonists driving beta-arrestin recruitment to human beta2-adrenergic receptor; beta-arrestin recruitment to beta2AR, cell-based reporter; P07550; AID 492947; 330,000 tested, 0.02% active; Potency, µM (top dose mostly 46.1 µM), for the others: at the top dose activation, hits mostly activators;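 also: potency is read from the fitted curve at half-maximal effect; 0% = DMSO controls and full agonism = EC100 isoproterenol or metaproterenol; nearly all actives have a fitted effect of over 65% in size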
Target sequence (P07550 whole entry, looked up): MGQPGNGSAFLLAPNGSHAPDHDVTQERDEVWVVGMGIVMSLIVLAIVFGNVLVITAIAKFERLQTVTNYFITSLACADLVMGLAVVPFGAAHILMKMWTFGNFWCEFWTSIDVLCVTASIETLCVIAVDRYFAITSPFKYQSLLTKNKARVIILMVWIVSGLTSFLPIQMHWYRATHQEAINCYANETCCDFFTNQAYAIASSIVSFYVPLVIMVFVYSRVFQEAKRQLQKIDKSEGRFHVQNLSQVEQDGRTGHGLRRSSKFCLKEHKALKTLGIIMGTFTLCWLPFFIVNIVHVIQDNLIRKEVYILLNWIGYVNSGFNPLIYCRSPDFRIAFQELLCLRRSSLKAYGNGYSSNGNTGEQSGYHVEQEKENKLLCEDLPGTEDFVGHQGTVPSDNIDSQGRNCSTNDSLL
Mito fusion act = blocks mitochondrial division or promotes mitochondrial fusion; S. cerevisiae fusion-defective mutant growth rescue, CellTiterGlo 48 h; Potency, µM (doses to about 46.1 µM), for inactives: at the highest dose growth rescue (activation), actives largely listed as activators; 320,000 tested, 0.23% active; also: potency is read from the fitted curve at half-maximal effect; % of control where 0% means no effect; nearly all actives have a fitted effect of over 45% in size
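Temperature-sensitive fusion-defective S. cerevisiae (e.g. fzo1-1, mgm1-5) were grown with compound in YPEG medium (3% ethanol, 3% glycerol) for 48 hours at 37C. Growth rescue was measured as viability by CellTiterGlo luminescence after 10 minutes at ambient.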
uPA generation = blocks generation of uPA at the cell surface | cell surface uPA generation assay, qHTS | Potency, µM (series often up to 38.3 µM), for the others: top-dose activity change, negative = inhibition, most hits filed as inhibitors | 330,000 tested, 0.31% active; active = well fitted inhibition curve with a large enough effect; inconclusive = small, poorly fitted or top-dose-only effect; inactive = no such curve, though single readings can be large or run the other way; tested in mouse RAW 264.7 cells; also: potency is read from the fitted curve at half-maximal effect; % is scaled to controls: 0 for no effect and ±100 for the full control effect; nearly all actives have a fitted effect of over 55% in size
p53 reactivator = mutant p53 re-activation in reporter cells; AID 504706; H1299 p53-A138V BP100-luciferase reporter, luminescence, 24 h; Potency, µM (series often up to 92.2 µM), for the others: top-dose activity change, positive = activation, hits mostly activators; 320,000 tested, 0.063% active; also: potency is read from the fitted curve at half-maximal effect; % of control where 0% means no effect; nearly all actives have a fitted effect of over 45% in size
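p53-null H1299 cells stably carrying temperature-sensitive p53-A138V and a BP100-luciferase reporter were pinned with compounds (4-point, 1:5 series) and held 24 hrs at 37 deg C. Luminescence was read 10 min after detection reagent.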
Starred values were filed as active, the others as inactive; u = inconclusive; x = not tested or not shown; ! = not confirmed by another sample. Unless noted, calls follow the shape of the dose curve; as a rule, active = well fitted curve in the direction sought with a large enough effect; inconclusive = small, poorly fitted or top-dose-only effect, or another doubt; inactive = no such curve, though single readings can be large; an effect the other way counts as inactive or inconclusive.

SMILES	ClpP mod	Giardia killer	B2AR arrestin	Mito fusion act	uPA generation	p53 reactivator
O=C(COc1cccnc1[N+](=O)[O-])Nc1ccc2c(c1)OC(F)(F)O2	-3%	-84*	-1%	5%	1%	0%
CC(=O)N(CC(=O)O)c1ccccc1	18µM*	-25	-1%	-4%	2%	0%
Cc1cc(OCC(=O)OCC(=O)NCc2ccc3c(c2)OCO3)ccc1Cl	-1%	-22	0%	-5%	10%	0%
CS(=O)(=O)Nc1ccccc1C(=O)Nc1cc(Cl)cc(Cl)c1	14µM*	5	0%	3%	x	0%
CCCC(=O)Nc1ccc(-c2nc3cc(C)ccc3o2)cc1	40µM*	13	0%	18%	-4%	u
O=[N+]([O-])C(/C=C(/Cl)[N+](=O)[O-])=C(N1CCCCC1)N1CCCCC1	x	-94*	-1%	5%	-8%	5%
COC(=O)c1cc2oc3ccccc3c2n1Cc1nc(-c2cccc(Cl)c2)oc1C	2%	x	x	x	x	x
C[C@@H](CO)NC(=O)c1ccc2c3n(nc2c1)-c1ccccc1CO3	4%	u	-1%	-32%	1.1µM*	5%
FC(F)(F)c1cc(-c2cccs2)nc(-n2cc(Cl)cn2)n1	32µM*	17	0%	-2%	-3%	-2%
O=C(Nc1ccc(Cl)c(C(F)(F)F)c1)C(Cc1ccccc1)NS(=O)(=O)c1cccc2nsnc12 (configuration not stated)	7%	x	x	x	x	x
O=C(NCC(c1ccc(F)cc1)N1CCOCC1)c1ccc([N+](=O)[O-])o1 (configuration not stated)	2%	-101*	0%	x	-16%	-19%
CCCCCc1c(O)c2ccccc2[nH]c1=O	25µM*	-6	0%	6%	5%	-1%
CC(=O)c1c(C)[nH]c(C(=O)OCc2cccc(C)c2)c1C	x	-5	0%	35µM*	-6%	u
Cc1ccc(S(=O)(=O)N2CCCCC2CCNC(=O)C(=O)NCc2ccccc2)cc1 (configuration not stated)	-7%	6	0%	12%	8.9µM*	5%
O=c1c2ccccc2n(Cc2ccccc2Cl)c(=O)n1CCc1ccccc1	-6%	x	x	x	x	x
Cc1ccc(Cl)cc1N1CCN(C(=O)CCS(=O)(=O)c2cccc3nonc23)CC1	-9%	1	0%	14µM*	-6%	-5%
CN(C)c1ccc(NC(=O)COC(=O)Cn2nnc3ccccc32)cc1	25µM*	7	0%	-4%	4%	14%
COc1ccc(-n2c(N)c(C(=O)NCc3ccco3)c3nc4ccccc4nc32)cc1	32µM*	10	-1%	-1%	1%	-5%
NC(=O)c1c(NC(=O)C2COc3ccccc3O2)sc2c1CCN(Cc1ccccc1)C2 (configuration not stated)	x	26	0%	-2%	3%	2%
O=C(Cc1cccc(NC(=O)C2CCCN(C(=O)C3CC3)C2)c1)Nc1ccc(C(=O)N2CCCCC2)cc1 (configuration not stated)	1%	-11	x	x	-25%	x
Cc1ccccc1N(CC(=O)N/N=C/c1ccc(N(C)C)cc1)C(=O)c1ccccc1	35µM*	49	12%	1%	0%	23%
Cc1cccc(CS(=O)(=O)Cc2ccc(C(=O)NCCCN3CCOCC3)o2)c1	28µM*	-2	0%	-2%	0%	-2%
CCOc1ccc(-c2cc(NC(=O)Nc3ccccc3Cl)c(C(=O)OC)s2)cc1	14µM*	x	x	x	x	x
COc1ccc(CN2CC[C@H]3C=CC[C@@H](C(=O)NC4CCCCC4)[C@H]3C2=O)cc1OC	1%	x	x	x	x	x
Cn1c(SCC(=O)NC2CC2)nnc1-c1cccs1	-4%	3	u	3%	-5%	35µM*
SMILES	ClpP mod	Giardia killer	B2AR arrestin	Mito fusion act	uPA generation	p53 reactivator
CCCNc1nc(-c2cc(-c3ccc(Cl)cc3)on2)cc(C(C)C)n1	u	2	0%	-13%	3%	2%
COc1ccc(C(=O)c2c3ccc(C(F)(F)F)cc3[n+]([O-])n2CCCN)cc1	-6%	u	0%	-2%	-13%	12%
NC1CCc2ccccc21 (configuration not stated)	-1%	x	x	x	x	x
CCCCNc1nc2c(S(=O)(=O)c3ccc(C)c(C)c3)nnn2c2ccsc12	28µM*	x	x	x	x	x
CCCCC(=O)N1CC(=O)Nc2ccc(F)cc2C1c1ccccc1 (configuration not stated)	x	21	0%	1%	-3%	-1%
O=C1Nc2ccc(Br)cc2/C1=C/C(=O)c1ccccc1	1%	-8	x	x	-5%	x
CSCCC(NC(=O)c1occc1C)C(=O)O (configuration not stated)	25µM*	-18	0%	5%	5%	10%
CCCSc1nnc2c(n1)OC(c1sccc1C)Nc1ccccc1-2 (configuration not stated)	2%	8	x	x	x	x
CSc1ccccc1-c1nnc(-c2ccc(C)cc2)o1	-27%	-20	0%	3%	-8%	12%
O=C(Nc1nccs1)C1CC(=O)N(c2ccc(F)cc2)C1 (configuration not stated)	x	16	-1%	1%	1%	-3%
CCn1nc(NC(=O)c2ccccn2)c2cc3cccc(C)c3nc21	32µM*	3	0%	-3%	3%	24%
CCOc1ccc(S(=O)(=O)N(C(=O)c2ccncc2)c2ccc3oc(C)c(C(=O)OC)c3c2)cc1	2%	x	x	x	x	x
Cc1nnc(N2CCC(C(=O)N3CCCCC3)CC2)c2nn(-c3ccccc3)c(C)c12	-22%	x	x	x	x	x
COc1cc2[nH]c(=O)n(CCCC(=O)NC3CCCCC3)c(=O)c2cc1OC	1%	5	0%	7%	0%	0%
CC(C(=O)NC1CCCC1)N(C(=O)c1ccc(-c2ccccc2)[nH]1)c1ccccc1F (configuration not stated)	32µM*	-4	-1%	3%	x	-1%
Cc1cc(Nc2ccc(C)c(C)c2)c2ccccc2n1	x	11	-1%	-6%	-11%	-7%
COC(=O)c1cccnc1-n1c(=O)c2cccnc2n(CC(=O)Nc2cccc(C)c2)c1=O	1%	x	x	x	x	x
C=C1C=C(C(F)F)n2ncc(C(=O)NCCc3ccc(Cl)cc3)c2N1	-1%	x	x	x	x	x
Cc1cc(C)n(CC(O)Cn2c(C)c(C)c3ccccc32)n1 (configuration not stated)	32µM*	-27	0%	0%	-5%	-5%
COc1ccc2c(c1)c(C(=O)N/N=C/c1ccc(Br)cc1)c(C)n2C	-3%	34	0%	-3%	11µM*	0%
COc1ccc(Cn2c(SCc3ccc(C(=O)NC(C)C)cc3)nc3cccnc32)cc1	4%	x	x	x	x	x
Cc1ccc(NC(=O)c2sc3ncn(Cc4cccc(F)c4)c(=O)c3c2C)c(Br)c1	-10%	x	x	x	x	x
